Reference: PubChem BioAssay AID1159580 (chemical genetic matrix, 2015)
Several values for one entry are separate records, joined by “and”; a condition that tells them apart may be missing. Equal values may be shown once. In all, about 5,500 compounds went through this assay and about 2,000 (36%) were called active. Roughly 18% stayed inconclusive and do not appear here. No stated cut-off is given here; in the data, active means normalized growth mostly below about 0.91 (no sharp cut-off); inconclusive means no clear call, values can overlap the other calls; inactive means mostly above about 0.92. The list shows a part of the results.

Experiment: chemical genetic growth profiling, strain panel (AID 1159580);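 further: tested at 20 µM; growth read once vehicle control cultures reached saturation at 30 °C; 1 = growth at the plate median or of vehicle wells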
Conditions: growth OD

Measured: normalized growth

COc1ccc2[nH]cc(CCN)c2c1
inactive: S. cerevisiae deletion strains, locus YJR043C, strain POL32, stronger effect = lower value 1.02 | S. cerevisiae deletion strains, locus YJR075W, strain HOC1, stronger effect = lower value 0.995 and 0.984 | S. cerevisiae deletion strains, locus YKL009W, strain mrt4, stronger effect = lower value 0.94 | S. cerevisiae deletion strains, locus YKL068W, stronger effect = lower value 0.986 | S. cerevisiae deletion strains, locus YKL085W, strain MDH1 (second series), stronger effect = lower value 0.991 | S. cerevisiae deletion strains, locus YKL085W, strain MDH1, stronger effect = lower value 0.991 | S. cerevisiae deletion strains, locus YKL160W, strain elf1, stronger effect = lower value 1 | S. cerevisiae deletion strains, locus YKL190W, strain CNB1, stronger effect = lower value 0.996 | S. cerevisiae deletion strains, locus YKR001C, strain vps1, stronger effect = lower value 0.987 | S. cerevisiae deletion strains, locus YKR026C, strain gcn3, stronger effect = lower value 0.988 | S. cerevisiae deletion strains, locus YKR091W, strain srl3, stronger effect = lower value 0.996 | S. cerevisiae deletion strains, locus YLL001W, strain dnm1, stronger effect = lower value 1 | S. cerevisiae deletion strains, locus YLL026W, stronger effect = lower value 0.997 | S. cerevisiae deletion strains, locus YLL041C, strain sdh2, stronger effect = lower value 0.991 | S. cerevisiae deletion strains, locus YLR027C, strain aat2, stronger effect = lower value 1 | S. cerevisiae deletion strains, locus YLR039C, strain RIC1, stronger effect = lower value 1.03 | S. cerevisiae deletion strains, locus YLR058C, strain SHM2, stronger effect = lower value 0.97 | S. cerevisiae deletion strains, locus YLR102C, strain apc9, stronger effect = lower value 0.982 | S. cerevisiae deletion strains, locus YLR221C, strain rsa3, stronger effect = lower value 0.969 | S. cerevisiae deletion strains, locus YLR258W, strain gsy2, stronger effect = lower value 0.997 | S. cerevisiae deletion strains, locus YLR262C, strain YPT6 (second series), stronger effect = lower value 0.999 | S. cerevisiae deletion strains, locus YLR262C, strain YPT6, stronger effect = lower value 0.989 | S. cerevisiae deletion strains, locus YLR268W, strain sec22, stronger effect = lower value 1.06 | S. cerevisiae deletion strains, locus YLR320W, strain mms22, stronger effect = lower value 0.965 | S. cerevisiae deletion strains, locus YLR330W, strain CHS5, stronger effect = lower value 0.995 | S. cerevisiae deletion strains, locus YLR342W, strain FKS1 (second series), stronger effect = lower value 0.991 | S. cerevisiae deletion strains, locus YLR342W, strain FKS1, stronger effect = lower value 1.01 | S. cerevisiae deletion strains, locus YLR357W, strain rsc2, stronger effect = lower value 0.991 | S. cerevisiae deletion strains, locus YLR370C, strain arc18, stronger effect = lower value 0.994 | S. cerevisiae deletion strains, locus YLR371W, strain rom2, stronger effect = lower value 0.974 | S. cerevisiae deletion strains, locus YLR384C, strain iki3, stronger effect = lower value 0.999 | S. cerevisiae deletion strains, locus YLR418C, strain cdc73, stronger effect = lower value 0.978 | S. cerevisiae deletion strains, locus YML016C, strain PPZ1, stronger effect = lower value 0.984 | S. cerevisiae deletion strains, locus YML032C, strain rad52, stronger effect = lower value 1 | S. cerevisiae deletion strains, locus YML120C, strain ndi1, stronger effect = lower value 1.01 | S. cerevisiae deletion strains, locus YML124C, strain tub3, stronger effect = lower value 0.984 | S. cerevisiae deletion strains, locus YMR058W, strain fet3, stronger effect = lower value 0.988 | S. cerevisiae deletion strains, locus YMR078C, strain ctf18, stronger effect = lower value 0.99 | S. cerevisiae deletion strains, locus YMR125W, strain sto1, stronger effect = lower value 0.992 | S. cerevisiae deletion strains, locus YMR129W, stronger effect = lower value 0.981 | S. cerevisiae deletion strains, locus YMR205C, strain PFK2, stronger effect = lower value 1.02 | S. cerevisiae deletion strains, locus YMR223W, strain ubp8, stronger effect = lower value 0.957 | S. cerevisiae deletion strains, locus YMR231W, strain pep5, stronger effect = lower value 0.994 | S. cerevisiae deletion strains, locus YMR263W, strain SAP30, stronger effect = lower value 0.981 and 0.985 | S. cerevisiae deletion strains, locus YMR307W, strain GAS1, stronger effect = lower value 0.947 | S. cerevisiae deletion strains, locus YNL067W, strain RPL9B, stronger effect = lower value 1.01 | S. cerevisiae deletion strains, locus YNL071W, strain lat1, stronger effect = lower value 1.01 | S. cerevisiae deletion strains, locus YNL128W, strain TEP1, stronger effect = lower value 0.975 | S. cerevisiae deletion strains, locus YNL153C, strain GIM3, stronger effect = lower value 1 | S. cerevisiae deletion strains, locus YNL175C, strain NOP13, stronger effect = lower value 1 | S. cerevisiae deletion strains, locus YNL197C, strain WHI3, stronger effect = lower value 0.99 | S. cerevisiae deletion strains, locus YNL209W, strain ssb2, stronger effect = lower value 1.01 | S. cerevisiae deletion strains, locus YNL224C, strain SQS1, stronger effect = lower value 0.982 | S. cerevisiae deletion strains, locus YNL233W, strain BNI4, stronger effect = lower value 1 | S. cerevisiae deletion strains, locus YNL248C, strain rpa49, stronger effect = lower value 0.972 | S. cerevisiae deletion strains, locus YNL250W, strain rad50, stronger effect = lower value 0.963 | S. cerevisiae deletion strains, locus YNL271C, strain bni1, stronger effect = lower value 0.996 | S. cerevisiae deletion strains, locus YNL298W, strain CLA4, stronger effect = lower value 0.971 | S. cerevisiae deletion strains, locus YNL307C, strain MCK1, stronger effect = lower value 0.989 | S. cerevisiae deletion strains, locus YNL322C, strain KRE1 (second series), stronger effect = lower value 1 | S. cerevisiae deletion strains, locus YNL322C, strain KRE1, stronger effect = lower value 0.991 and 0.992 | S. cerevisiae deletion strains, locus YNR049C, strain mso1, stronger effect = lower value 0.984 | S. cerevisiae deletion strains, locus YNR052C, strain pop2, stronger effect = lower value 0.976 | S. cerevisiae deletion strains, locus YOL006C, strain TOP1, stronger effect = lower value 1.03 | S. cerevisiae deletion strains, locus YOL012C, strain htz1 0.627 | S. cerevisiae deletion strains, locus YOL147C, strain pex11, stronger effect = lower value 0.987 | S. cerevisiae deletion strains, locus YOR001W, strain rrp6, stronger effect = lower value 0.931 | S. cerevisiae deletion strains, locus YOR061W, strain CKA2, stronger effect = lower value 0.965 | S. cerevisiae deletion strains, locus YOR069W, strain VPS5, stronger effect = lower value 0.983 | S. cerevisiae deletion strains, locus YOR070C, strain gyp1, stronger effect = lower value 0.979 | S. cerevisiae deletion strains, locus YOR080W, strain dia2, stronger effect = lower value 0.991 | S. cerevisiae deletion strains, locus YOR083W, strain WHI5 (second series), stronger effect = lower value 0.99 | S. cerevisiae deletion strains, locus YOR083W, strain WHI5, stronger effect = lower value 1.02 | S. cerevisiae deletion strains, locus YOR106W, strain vam3, stronger effect = lower value 1.02 | S. cerevisiae deletion strains, locus YOR136W, strain idh2, stronger effect = lower value 0.998 | S. cerevisiae deletion strains, locus YOR144C, strain elg1, stronger effect = lower value 0.985 | S. cerevisiae deletion strains, locus YOR184W, strain ser1, stronger effect = lower value 1.01 | S. cerevisiae deletion strains, locus YOR265W, strain rbl2, stronger effect = lower value 0.991 | S. cerevisiae deletion strains, locus YOR270C, strain vph1, stronger effect = lower value 0.957 | S. cerevisiae deletion strains, locus YOR290C, strain snf2, stronger effect = lower value 1.01 | S. cerevisiae deletion strains, locus YOR316C, strain cot1, stronger effect = lower value 0.994 | S. cerevisiae deletion strains, locus YPL051W, strain arl3, stronger effect = lower value 1.01 | S. cerevisiae deletion strains, locus YPL055C, strain LGE1, stronger effect = lower value 0.977 | S. cerevisiae deletion strains, locus YPL078C, strain atp4, stronger effect = lower value 1.02 | S. cerevisiae deletion strains, locus YPL106C, strain sse1, stronger effect = lower value 1.01 | S. cerevisiae deletion strains, locus YPL240C, strain hsp82, stronger effect = lower value 0.995 | S. cerevisiae deletion strains, locus YPL241C, strain CIN2, stronger effect = lower value 0.994 and 1.01 | S. cerevisiae deletion strains, locus YPR119W, strain clb2, stronger effect = lower value 0.989 | S. cerevisiae deletion strains, locus YPR141C, strain kar3, stronger effect = lower value 0.976 | S. cerevisiae deletion strains, locus YPR163C, strain tif3, stronger effect = lower value 0.995 | S. cerevisiae deletion strains, locus YPR167C, strain met16, stronger effect = lower value 0.989 | S. cerevisiae deletion strains, strain wtn01, stronger effect = lower value 1.02 | S. cerevisiae strains, strain wild type, stronger effect = lower value 0.984
